A short description of test [1]: qHTS assay for measurement of the activity of small molecule inhibitors on Zika virus induced Caspase-3 activity in human iPSC derived neural progenitor cells (hNPCs) (AID 1224857). Further: nearly all actives have a fitted effect of over 65% in size. Further: potency means the concentration at half of the fitted maximal effect. The essentials: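 Pretreat hNPCs with compound 1 h; infect ZIKV 2 FFU/cell; 6 h 37 C, 5% CO2; Caspase-Glo 3/7, 30 min RT; luminescence; normalize to no-virus and virus-only wells.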
Test [2] in a line: qHTS for Activators of Parkin Expression: LOPAC Validation Assay (NLuc Reporter) (AID 720572). The essentials: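 Parkin promoter-driven FLuc/NLuc neuronal reporter cells; 24 h plating, 7-pt dose response, 24 h at 37 C/5% CO2; FLuc then NanoLuc reagent, 10 min each, luminescence; DMSO/positive control normalized.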
Test [3] is described as follows: qHTS for Activators of Parkin Expression: LOPAC Validation Assay (FLuc Reporter) (AID 720573). The method in brief:
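Neuronal cell line stably carrying FLuc/NLuc coincidence reporter under Parkin promoter; cells plated 24 h, then compounds added in 7-point dose response for 24 h at 37 C. FLuc luminescence read; normalized to DMSO and positive control (100%).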

The nature of test [4]: qHTS assay for small molecule agonists of the antioxidant response element (ARE) signaling pathway measured by Nrf2-dependant transcriptional activity (AID 720636; active means well fitted curve in the direction sought with a large enough effect in the repeat runs; an effect the other way counts as inactive or inconclusive;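 further: HepG2 cells with an ARE-driven luciferase reporter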). The method in brief: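 HepG2 ARE-luc reporter line, 1% dialyzed FBS; 6 hr attachment at 37 C, compound pinned in, 16 hr at 37 C/5% CO2; ONE-Glo, 30 min RT, luminescence read.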
The nature of test [5]: qHTS assay for small molecule agonists of the antioxidant response element (ARE) signaling pathway measured by Nrf2-dependant transcriptional activity - cell viability counter screen (AID 720653; active means well fitted curve in the direction sought with a large enough effect in the repeat runs; an effect the other way counts as inactive or inconclusive). The settings on record: ARE-bla HepG2 viability, CellTiter-Glo ATP luminescence, 16 h; max response: stronger effect = lower value. The essentials: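 Cytotoxicity counter screen: intracellular ATP quantified by CellTiter-Glo luminescence in the same ARE-bla HepG2 plates, after 16 h compound exposure and a 2 h beta-lactamase substrate step.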

Test [6] concerns the target T1, Hexokinase-4 (Homo sapiens) + Glucokinase regulatory protein (Homo sapiens) (UniProt P35557+Q14397). The test is described as follows: qHTS assay for inhibitors of recombinant human GCK-GKRP interaction: Diaphorase-coupled assay (AID 743205). The essentials:
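GST-GCK (10 nM) with FLAG-GKRP (10 nM), 5 mM glucose and 0.4 mM ATP in pH 7.6 Hepes; compounds preincubated 20 min with substrate. G6PDH/diaphorase coupling converts resazurin to resorufin, read kinetically (ex 525/em 590 nm) for 30 min.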

For test [7], the target named is T1, Hexokinase-4 (Homo sapiens) + Glucokinase regulatory protein (Homo sapiens). The test is described as follows: qHTS assay for inhibitors of recombinant human GCK-GKRP interaction: ADP-Glo assay (AID 743206). The method in brief:
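GST-GCK and FLAG-GKRP (15 nM each in the dispensed mix, with 2 uM S6P) react with 0.4 mM ATP and 5 mM glucose (final) in Hepes pH 7.6 for 60 min at room temperature. ADP is measured by ADP-Glo luminescence.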

Test [8] has the same target. The test is described as follows: qHTS assay for inhibitors of recombinant human GCK-GKRP interaction: HTRF assay (AID 743207). The essentials: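 GST-GCK and FLAG-GKRP (5 nM each) were combined with 2 uM S6P in pH 7.1 Hepes/MgCl2/KCl/DTT buffer, then compound and anti-FLAG XL665/anti-GST K antibodies were added. After 60 min at room temperature, HTRF 665/615 nm emission was read.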

The nature of test [9]: qHTS assay for cell viability of HEK293 cells (AID 743288). Further: nearly all actives have a fitted effect of over 50% in size. Conditions: ATP luminescence (CellTiter-Glo), 18 h; max response: stronger effect = lower value. The essentials:
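Parental HEK293 cells were seeded at 2,000 cells/well, rested at least 5 h at 37 C, then exposed to compounds in DMSO for 18 h at 37 C. Viability was read as ATP-dependent luciferase luminescence after 30 min at room temperature.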

Test [10] is described as follows: qHTS assay for cell viability of the p53RE-bla HCT-116 cell line (AID 743292). Further: nearly all actives have a fitted effect of over 55% in size. The essentials:
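Luminescent ATP quantitation (CellTiter-Glo) served as the viability read-out; reagent was added after 16 h compound exposure at 37 C and read after 30 min at room temperature. Cells: p53RE-bla HCT-116, 4,000 per well.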

Test [11] in a line: qHTS assay for measurement of the activity of small molecule inhibitors on Zika virus induced Caspase-3 activity in human astrocytoma cells (AID 1224859). The essentials: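 Human SNB-19 astrocytoma cells in RPMI 1640 with 10% FBS receive compound one hour ahead of Zika virus at 2 FFU/cell. After 6 h infection, caspase-3/7 activity is detected by Caspase-Glo luminescence.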

Where “and” joins values, the source holds several entries; their conditions need not be identical. Equal values may be shown once. Results filed as inconclusive are left out. Where a call stands in place of a potency, no number is given. Calls of active or inactive are those of the source. Unless noted, the call rests on the fitted dose curve; in most records, active means well fitted curve in the direction sought with a large enough effect; inconclusive means small, poorly fitted or top-dose-only effect, or another doubt; inactive means no such curve, though single readings can be large; an effect the other way counts as inactive or inconclusive.

T1 sequence (P35557 whole entry, looked up): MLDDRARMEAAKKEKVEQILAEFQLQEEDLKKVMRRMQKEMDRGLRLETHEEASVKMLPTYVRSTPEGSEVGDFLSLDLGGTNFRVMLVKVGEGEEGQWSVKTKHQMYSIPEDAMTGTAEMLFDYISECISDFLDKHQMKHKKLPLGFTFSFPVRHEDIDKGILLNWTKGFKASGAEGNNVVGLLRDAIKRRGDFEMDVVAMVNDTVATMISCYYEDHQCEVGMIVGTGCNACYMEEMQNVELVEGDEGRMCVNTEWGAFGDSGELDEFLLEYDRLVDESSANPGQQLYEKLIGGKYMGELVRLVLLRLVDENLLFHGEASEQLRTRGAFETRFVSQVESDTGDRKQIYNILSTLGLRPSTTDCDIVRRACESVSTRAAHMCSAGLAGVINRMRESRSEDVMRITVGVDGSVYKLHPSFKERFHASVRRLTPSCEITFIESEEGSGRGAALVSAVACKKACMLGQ
T1 sequence (Q14397 whole entry, looked up): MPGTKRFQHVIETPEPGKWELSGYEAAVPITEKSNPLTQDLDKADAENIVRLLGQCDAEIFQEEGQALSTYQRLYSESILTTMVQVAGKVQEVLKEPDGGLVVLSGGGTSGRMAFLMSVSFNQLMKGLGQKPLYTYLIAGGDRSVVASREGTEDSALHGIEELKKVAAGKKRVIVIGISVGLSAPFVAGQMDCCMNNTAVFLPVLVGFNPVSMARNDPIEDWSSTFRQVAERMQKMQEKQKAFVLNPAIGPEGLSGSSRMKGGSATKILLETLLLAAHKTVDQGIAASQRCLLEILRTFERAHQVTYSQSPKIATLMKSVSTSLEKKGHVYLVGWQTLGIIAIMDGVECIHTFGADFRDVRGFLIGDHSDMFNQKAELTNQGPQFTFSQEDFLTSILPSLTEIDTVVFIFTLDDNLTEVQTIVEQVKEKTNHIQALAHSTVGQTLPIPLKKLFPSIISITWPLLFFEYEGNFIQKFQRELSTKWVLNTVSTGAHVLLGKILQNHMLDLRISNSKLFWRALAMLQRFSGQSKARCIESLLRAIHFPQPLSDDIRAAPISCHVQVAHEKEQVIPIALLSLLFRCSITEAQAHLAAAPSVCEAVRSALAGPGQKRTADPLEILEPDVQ

Regarding `CNc1ncnc2c1ncn2[C@@H]1O[C@H](CO)C(O)[C@H]1O` (stereo partly drawn), in [1], the Potency result is “inactive”.
For the compound `Cn1c(=O)c(-c2c(Cl)cccc2Cl)cc2cnc(Nc3ccc(N4CCOCC4)cc3)nc21`, the Potency result in [1] was “inactive”.
The same measure, in the same setting: then `CCN(CC)CCCCNc1ncc2cc(-c3c(Cl)cccc3Cl)c(NC(=O)NC(C)(C)C)nc2n1`, with “inactive”; and `OCC1O[C@H]([S-])C(O)[C@@H](O)[C@@H]1O.[Au+]` (stereo partly drawn), with “inactive”; and `N=c1ccn2c(n1)O[C@H]1C(O)[C@@H](CO)O[C@H]12` (stereo partly drawn), with “inactive”.
The same measure, in the same setting: the value for `C[N+](C)(C)CCOP(=O)(O)OP(=O)([O-])OC[C@H]1O[C@@H](n2ccc(N)nc2=O)[C@H](O)C1O` (stereo partly drawn) was “inactive”; that for `O=C1NC(O)=NC1(c1ccccc1)c1ccccc1` was “inactive”; that for `COc1ccccc1CN[C@@H]1CCCN[C@@H]1c1ccccc1` was “inactive”.
The same measure, in the same setting: then `CCNc1nc2c(ncn2[C@H]2C[C@H](O)[C@@H](CO)O2)c(=O)[nH]1`, with “inactive”; and `O=C(Nc1ccc2c(c1)CCN(Cc1ncn[nH]1)C2)c1ccccc1-c1ccc(C(F)(F)F)cc1`, with “inactive”; and `CN(CCCOc1ccc(Cc2ccccc2)cc1)CCC(=O)O`, with “inactive”.
In the case of `CC(C)(C)c1nnc(NS(=O)(=O)c2ccc(N)cc2)s1`, in test [1], the Potency entry is “inactive”.
Still for that read-out and setting: the value for `COc1ccc(Br)cc1S(=O)(=O)NC(=O)/C=C/c1ccccc1Cc1ccc2ccccc2c1` was “inactive”.
The same measure, in the same setting: then `CC(C(=O)O)c1ccc(C(=O)c2cccs2)cc1` (stereo not drawn), with 22.4 µM (active).
For `NCC1OC(OC2C(O)[C@@H](OC3C(O)C(N)CC(N)C3OC3OC(CO)C(O)C(O)C3N)O[C@@H]2CO)C(N)C(O)C1O` (stereo partly drawn), in test [1], the Potency result is “inactive”.
The same measure, in the same setting: the value for `Nc1nc(OCC2CCCCC2)c2[nH]cnc2n1` was “inactive”; that for `CC[C@@H](C)[C@H]1O[C@]2(CC[C@@H]1C)C[C@@H]1C[C@@H](C/C=C(\C)[C@@H](O[C@H]3C[C@H](OC)[C@@H](O[C@H]4C[C@H](OC)[C@@H](O)[C@H](C)O4)[C@H](C)O3)[C@@H](C)/C=C/C=C3\CO[C@@H]4[C@H](O)C(C)=C[C@@H](C(=O)O1)[C@]34O)O2` was “inactive”; that for `CC[C@H]1OC(=O)[C@H](C)[C@@H](O[C@H]2C[C@@](C)(OC)[C@@H](O)[C@H](C)O2)[C@H](C)[C@@H](O[C@@H]2O[C@H](C)C[C@H](NC)[C@H]2O)[C@](C)(O)C[C@@H](C)CN(C)[C@H](C)[C@@H](O)[C@]1(C)O` was “inactive”.
On the same count and under the same terms, then `O=C(CCc1ccncc1)NNC(=O)N1Cc2ccccc2Oc2ccc(Cl)cc21`, with “inactive”; and `S=c1[nH]c(-c2ccccc2)cn1-c1ccccc1`, with “inactive”.
On the same count and under the same terms, then `CCCCC#Cc1nc(NC)c2ncn([C@@H]3O[C@H](CO)[C@@H](O)C3O)c2n1` (stereo partly drawn), with “inactive”; and `COc1ccc(C(=O)/C(Cc2cc(OC)c(OC)c(OC)c2)=C(\C(=O)O)c2ccc3c(c2)OCO3)cc1`, with “inactive”.
For the compound `O=C1CN(/N=C/c2ccc(-c3ccc([N+](=O)[O-])cc3)o2)C(=O)N1`, the Potency entry in test [1] was “inactive”.
The same measure, in the same setting: the value for `O=[N+]([O-])c1ccc(CNc2nc(NCc3cccc(C(F)(F)F)c3)nc3nc[nH]c23)cc1` was “inactive”; that for `O=C(Nc1ccc2[nH]ncc2c1)C1CCC1` was “inactive”.
Still for that read-out and setting: the value for `O=C1NCc2c1c1c3ccccc3[nH]c1c1[nH]c3ccccc3c21` was “inactive”; that for `Nc1nc2c(ncn2[C@@H]2O[C@H](CO)[C@@H](O)[C@@H]2O)c(=O)[nH]1` was “inactive”.
Same read-out and setting: the value for `O=C1NC(=O)c2c1c(-c1ccccc1)cc1[nH]c3ccc(O)cc3c21` was “inactive”; that for `CCNC(=O)[C@H]1O[C@@H](n2cnc3c(N)nc(NCCc4ccc(CCC(=O)O)cc4)nc32)[C@H](O)C1O` (stereo partly drawn) was “inactive”; that for `CC[C@H]1OC(=O)[C@H](C)C(O[C@H]2C[C@@](C)(OC)[C@@H](O)[C@H](C)O2)[C@H](C)[C@@H](OC2O[C@H](C)C[C@H](N(C)C)[C@H]2O)[C@](C)(O)C[C@@H](C)CN(C)[C@H](C)[C@@H](O)[C@]1(C)O` (stereo partly drawn) was “inactive”.
As to `N[C@H](CCCP(=O)(O)O)C(=O)O`, the Potency entry in test [1] was “inactive”.
On the same count and under the same terms, then `CNC(=O)[C@H]1O[C@@H](n2cnc3c(NCc4cccc(I)c4)ncnc32)[C@H](O)C1O` (stereo partly drawn), with “inactive”.
As for `CC(C)NCC(O)COc1cccc2ccccc12` (stereo not drawn), the Potency entry in test [2], in [3], in [4], in test [7], in test [8] and in test [10] was “inactive” throughout. The Potency result in [1] and in [11] was “inactive” in each case. Also, the max response in [5] was -11.2% (inactive) and -5.42% (inactive); in test [9] it was 1.78% (inactive) and -12.1% (inactive). Also, the outcome in [6] was inactive.

The values are drawn from PubChem BioAssay (NCATS).
